Screens from PubChem BioAssay.
The list is not random: actives were taken first. Their share in the collection is about 9.8%.
ALDH1A1 block – inhibitors of human aldehyde dehydrogenase 1A1 | 7.3% of 220,000 active | P00352 | Potency, µM (titrated, usually from 75.3 µM), hits mostly inhibitors | Purified ALDH1A1, NADH fluorescence, propionaldehyde substrate; active = well fitted inhibition curve with a large enough effect, not every such curve was filed as active; inconclusive = small, poorly fitted or top-dose-only effect, or another doubt; inactive = no such curve, though single readings can be large or run the other way
HPGD inh – blocks human HPGD enzyme activity; 4.3% of 150,000 active; P15428; Potency, µM, usual class: inhibitors; purified HPGD, NADH fluorescence kinetic, PGE2 substrate; active = well fitted inhibition curve with a large enough effect, not every such curve was filed as active; inconclusive = small, poorly fitted or top-dose-only effect, or another doubt; inactive = no such curve, though single readings can be large or run the other way
Target sequence (P15428 whole entry, looked up): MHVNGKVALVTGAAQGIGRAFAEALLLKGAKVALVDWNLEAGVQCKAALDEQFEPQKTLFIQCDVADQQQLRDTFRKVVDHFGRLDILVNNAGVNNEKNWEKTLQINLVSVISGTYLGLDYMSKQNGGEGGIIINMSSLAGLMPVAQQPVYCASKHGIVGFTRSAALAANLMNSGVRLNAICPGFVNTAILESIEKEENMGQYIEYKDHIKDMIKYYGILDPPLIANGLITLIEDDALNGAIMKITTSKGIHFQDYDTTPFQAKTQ
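NADH formation kinetics: reaction with 30 uM PGE2 and 1 mM NAD+ (final), 20 nM enzyme, Tris-HCl pH 8 with Tween 20, after 15 min compound preincubation at room temperature. Fluorescence change, last versus first of five reads.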
HTT aggregate – mutant huntingtin aggregation inhibition; PC12 HttQ103-GFP aggregates, Acumen cytometry, 40 h; Potency, µM (doses to about 46.1 µM), hits mostly inhibitors; 1.1% of 220,000 active; note: nearly all actives have a fitted effect of over 60% in size
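PC12 cells stably carrying ecdysone-inducible HTT exon 1 Q103–GFP were induced with tebufenozide (100 nM final) and treated with library compounds in titration. GFP aggregates in lysates were counted by laser scanning cytometry.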
HTT cytoprotect – Huntington cell model cytoprotection by ATP luminescence. AID 1471. PC12 HTT-Q103 induced, cytoprotection, ATP luminescence, 40 h. 0.14% of 230,000 active. Potency, µM (doses to about 56.4 µM), usual class: activators; note: nearly all actives have a fitted effect of over 45% in size
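Cells were plated at 1500 per well in phenol red-free DMEM with 5% equine and 5% calf serum. Tebufenozide (100 nM final) and compounds were added, then ATPlite reagent, and luminescence was read.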
CBFb RUNX1 block – blocks binding between human CBF-beta and RUNX1. 230,000 tested, under 10 active. AlphaScreen CBFb-His/RUNX1-biotin binding, biochemical. Potency, µM (highest dose often 59.8 µM), actives largely listed as inhibitors
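Read-out: AlphaScreen. Format: His-CBF-beta with biotinylated RUNX1 (30 nM each) preincubated 20 min, compound 15 min, Ni-chelate plus streptavidin beads 90 min; room temperature throughout.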
KDM4E inh – inhibitors of human JMJD2E histone demethylase; JMJD2E catalytic domain, FDH-coupled NADH fluorescence (FDH is formaldehyde dehydrogenase); AID 2147; Potency, µM (doses to about 57.1 µM), most hits filed as inhibitors; 1.6% of 230,000 active; B2RXH2; active = well fitted inhibition curve with a large enough effect, not every such curve was filed as active; inconclusive = small, poorly fitted or top-dose-only effect, or another doubt; inactive = no such curve, though single readings can be large or run the other way; note: nearly all actives have a fitted effect of over 50% in size
Target sequence (B2RXH2 1-337 limits assumed): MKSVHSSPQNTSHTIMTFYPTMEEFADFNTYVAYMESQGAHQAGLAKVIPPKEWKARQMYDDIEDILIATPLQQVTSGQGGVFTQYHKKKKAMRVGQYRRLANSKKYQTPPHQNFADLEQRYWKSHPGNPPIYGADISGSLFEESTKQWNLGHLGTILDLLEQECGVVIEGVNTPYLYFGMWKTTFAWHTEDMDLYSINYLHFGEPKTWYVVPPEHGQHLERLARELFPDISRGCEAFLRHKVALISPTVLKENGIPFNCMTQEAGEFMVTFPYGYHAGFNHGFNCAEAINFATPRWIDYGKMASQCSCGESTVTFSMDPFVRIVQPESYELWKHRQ
Large screens that a line does not name were inactive; ! = not active in a repeat. Unless noted, calls come from the whole dose curve; as a rule, active = well fitted curve in the direction sought with a large enough effect; inconclusive = small, poorly fitted or top-dose-only effect, or another doubt; inactive = no such curve, though single readings can be large; an effect the other way counts as inactive or inconclusive.

CCOC(=O)C1=C(C)OC(N)=C(C#N)C1c1ccsc1 (stereo unspecified)	ALDH1A1 block inconclusive
CC(=O)Nc1ccc(S(=O)(=O)Nc2nc3ccccc3nc2Nc2cccc(S(N)(=O)=O)c2)cc1	KDM4E inh inconclusive (no result: ALDH1A1 block, HPGD inh)
CCN(CC)CCCn1c(-c2ccccc2)nc2c(NCc3ccccc3)nc(C)nc21	ALDH1A1 block inconclusive, HPGD inh inconclusive, KDM4E inh inconclusive (no result: HTT aggregate)
Cc1ccc(C(C)NC(=O)C2CCCO2)cc1C (stereo unspecified)	HPGD inh 15.8µM
COc1ccc(Nc2cc(C)nc3nc(C)nn23)c(OC)c1	HPGD inh 8.9µM
COc1ccc(C(=O)NNC(=O)c2ccc(C)cc2)cc1S(=O)(=O)N1CCCC1	none (no result: HPGD inh, HTT cytoprotect)
CCCOC(=O)c1c(NC(=O)C2CCCO2)sc(C(=O)OC)c1C (stereo unspecified)	ALDH1A1 block 2µM, HPGD inh 10µM (no result: HTT cytoprotect)
O=C(O)CSc1ccc(Oc2ccc(SCC(=O)O)cc2)cc1	ALDH1A1 block 13µM (no result: HPGD inh)
COc1ccc(NC(=O)c2ccccc2-c2ccccc2)c(C)c1	none (no result: HPGD inh)
COc1cc(/C=N/Nc2nc(C)nc3c2cnn3-c2ccccc2)ccc1O	KDM4E inh inconclusive (no result: HPGD inh)
Cc1nc(SCC(=O)NCc2ccco2)nc(C)c1C	ALDH1A1 block 25µM, HPGD inh 7.9µM
Cc1nc2ccccc2n1C(=O)c1ccccc1[N+](=O)[O-]	HTT aggregate 0.14µM (no result: HTT cytoprotect)
Cc1cc(C)nc(N/N=C/C=C/c2ccccc2)n1	none (no result: HTT cytoprotect)
COc1cc(/C=C(\C#N)C(N)=O)cc(CSc2nc3ccccc3s2)c1O	ALDH1A1 block inconclusive, HPGD inh 40µM (no result: HTT aggregate)
O=C1NC(=Nc2ccc(O)cc2)S/C1=C/c1ccco1	ALDH1A1 block inconclusive (no result: HPGD inh)
CCn1nc(C)c(NC(=O)CCSc2nc(-c3ccco3)cc(C(F)(F)F)n2)c1C	ALDH1A1 block 28µM, HPGD inh inconclusive
CC1Cn2c(CCc3ccccc3)nnc2S1 (stereo unspecified)	ALDH1A1 block inconclusive, HPGD inh 28µM
N=C1[C@@H](O)[C@]2(I)c3ccccc3N3C(=N)[C@H](O)[C@@H]4c5ccccc5N1[C@@H]4[C@@H]32	HPGD inh 4µM (no result: HTT aggregate, CBFb RUNX1 block, KDM4E inh)
NC1(C(=O)O)CCC1	HTT cytoprotect inconclusive (no result: HTT aggregate)
COCCN=C1Sc2nc3ccc(C)cc3cc2CN1Cc1ccco1	ALDH1A1 block 25µM, HTT aggregate inconclusive, KDM4E inh inconclusive
O=C(/C=C/c1ccccc1)c1cc(Br)ccc(=O)c1O	ALDH1A1 block 7.1µM, HPGD inh 20µM, HTT aggregate inconclusive, KDM4E inh 13µM
Cc1cccc(C)c1NC(=S)NCCSc1ccc(Cl)cc1	HTT aggregate 11µM (no result: HPGD inh)
O=CN1CCN(C2CC(=O)N(c3ccc(Br)cc3)C2=O)CC1 (stereo unspecified)	ALDH1A1 block inconclusive
N#CC1=C(SCC(N)=O)NC(=O)CC1c1cccc2ccccc12 (stereo unspecified)	none (no result: ALDH1A1 block, HPGD inh, HTT aggregate, CBFb RUNX1 block, KDM4E inh)
CCOC(=O)c1ccc(N2C(=O)CC(N(C)CCc3ccc(OC)c(OC)c3)C2=O)cc1 (stereo unspecified)	ALDH1A1 block 10µM
COc1ccccc1NC(c1cccnc1)c1ccc2cccnc2c1O (stereo unspecified)	ALDH1A1 block 2.5µM, HTT aggregate inconclusive, KDM4E inh 11µM (no result: CBFb RUNX1 block)
CCN(CC(=O)Nc1c(F)cccc1F)C(=O)CCc1ccc(OC)cc1	ALDH1A1 block 14µM (no result: HPGD inh)
Nc1ccc(OCCCc2c(N)nc(N)nc2N)cc1	ALDH1A1 block inconclusive, CBFb RUNX1 block inconclusive (no result: HPGD inh)
O=C(NNC(=O)c1cccs1)Nc1cccc(Cl)c1	none
CCc1ccc(NC(=O)CCNS(=O)(=O)c2cccc3nonc23)cc1	ALDH1A1 block 22.4µM
CCOC(=O)C1(C)NC(c2cccs2)C2C(=O)N(c3ccc(OC)cc3)C(=O)C21 (stereo unspecified)	none (no result: HPGD inh)
Cc1c(NC(=O)c2cc3c(s2)CCCC3)c(=O)n(-c2ccccc2)n1C	none (no result: HPGD inh)
Cc1cc(N2C(=O)C(O)=C(C(=O)c3ccc(C)o3)C2c2cccs2)no1 (stereo unspecified)	ALDH1A1 block 22µM, HPGD inh 28µM, KDM4E inh inconclusive
Cc1nn(CCCC(=O)Nc2c(F)cc(F)cc2Br)c(C)c1[N+](=O)[O-]	none (no result: HPGD inh)
Cc1cc(C(=O)NCc2ccccc2F)cs1	HPGD inh 15.8µM
O=C(O)c1ccc(Nc2ncnc3c2cnn3Cc2ccccc2)cc1	ALDH1A1 block inconclusive, KDM4E inh inconclusive (no result: HPGD inh)
COc1cc(C(=O)NCc2ccccc2)ccc1OC(F)F	none (no result: HPGD inh)
CN(C)S(=O)(=O)c1cccc(NC(=S)Nc2cccc3cnccc23)c1	ALDH1A1 block 7.9µM, HTT aggregate inconclusive, CBFb RUNX1 block inconclusive, KDM4E inh 28µM (no result: HPGD inh)
O=C(NCc1ccc(Cl)cc1)c1cccnc1	none
CN1CCc2nc(SCC(=O)Nc3cccc(F)c3)c(C#N)c(-c3cccs3)c2C1	ALDH1A1 block 8.9µM, KDM4E inh inconclusive
CCc1ccc(N2C(=O)CC(N3CCN(Cc4ccc5c(c4)OCO5)CC3)C2=O)cc1 (stereo unspecified)	ALDH1A1 block inconclusive (no result: HPGD inh, HTT aggregate, HTT cytoprotect)
COc1ccc(N2CCN(C(=O)Cn3nnc(-c4ccccc4N)n3)CC2)cc1	none (no result: HPGD inh)
CCOC(=O)c1cn2nc(Oc3cccc(C(F)(F)F)c3)ccc2n1	KDM4E inh inconclusive (no result: ALDH1A1 block, HPGD inh)
CCS(=O)(=O)N1CCN(c2ccc(C(=O)NC3C4CC5CC(C4)CC3C5)cc2[N+](=O)[O-])CC1 (stereo unspecified)	ALDH1A1 block 7.1µM, HTT aggregate inconclusive
Cc1nn(Cc2ccccc2Cl)c2sc(C(=O)NC(C)(C)C)cc12	none
O=C(CSc1nc2[nH]ncc2c(=O)[nH]1)N1CCCCC1	ALDH1A1 block 20µM
NC(=S)NNC(=O)Nc1ccc(Cl)c(Cl)c1	ALDH1A1 block 28µM
O=c1oc2ccccc2c(N2CCCCC2)c1CN1CCCCC1	ALDH1A1 block 14µM, HTT aggregate inconclusive
Cn1c(C(=O)Nc2ccc3c(c2)OCCO3)cc2c(=O)n(C)c3ccccc3c21	ALDH1A1 block 25µM, HPGD inh inconclusive, KDM4E inh inconclusive
COc1cc(OC)c(S(=O)(=O)NC(C)C)cc1S(=O)(=O)NC(C)C	none (no result: HPGD inh)
CC(=O)OC[C@@H]1O[C@H](C/C=N\O[C@@H](C)c2cc(-c3c(C)cc(C)cc3C)no2)C=C[C@@H]1OC(C)=O	none (no result: HPGD inh, HTT aggregate, KDM4E inh)
Cc1nc(NC2CCCCC2)c2nc(-c3ccccc3)n(CCN3CCCCC3)c2n1	ALDH1A1 block inconclusive, HPGD inh inconclusive, KDM4E inh inconclusive (no result: HTT aggregate)
CCCCC1=CC2=C(c3ccco3)C(=O)C(C)(OC(=O)c3ccc(OC)cc3)C(=O)C2=CN1Cc1ccccc1 (stereo unspecified)	CBFb RUNX1 block inconclusive, KDM4E inh 15.8µM!
O=C(Nc1ccccc1)Nc1cc(S(=O)(=O)N2CCOCC2)ccc1N1CCCC1	ALDH1A1 block inconclusive, HPGD inh 14.1µM
